Shown are actives, neighbours in structure and some others; about 2.4% of the full set was active somewhere.
Pol beta inh: blocks human DNA polymerase beta activity; Potency, µM (doses to about 114 µM), for inactives: top-dose activity change, negative = inhibition, actives largely listed as inhibitors; 340,000 compounds, 1.3% hits; P06746; Pol beta primer extension/strand displacement, fluorescence kinetic; AID 485314; note: % is set by controls: 0 for no effect and ±100 for the full control effect
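Homogeneous kinetic assay of primer extension and strand displacement by 10 nM Pol beta, preincubated 15 min at room temperature with compound before 50 nM substrate (final) was added. Read at 0 and 10 min; four-parameter Hill fit.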
WRN inhibitor: inhibitors of human WRN helicase. 360,000 compounds, 0.46% hits. WRN helicase unwinding, fluorescent forked duplex, kinetic. Q14191. Potency, µM (series often up to 114 µM), for inactives: at the top dose activity change, negative = inhibition, actives largely listed as inhibitors; note: % is set by controls: 0 for no effect and ±100 for the full control effect; nearly all actives have a fitted effect of over 55% in size
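Fluorescence dequenching readout, ex 525 nm/em 598 nm, kinetic mode: forked duplex DNA (100 nM final) with adjacent fluorophore and quencher unwound by WRN (20 nM final) with 2 mM ATP. Compound preincubation 15 min, room temperature.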
FEN1 inh: human FEN1 inhibition. 390,000 compounds, 0.35% hits. Recombinant FEN1 flap cleavage, fluorescence, 15 min. Potency, µM (doses to about 114 µM), inactives show at the highest dose activity change, negative = inhibition, actives largely listed as inhibitors; note: % is set by controls: 0 for no effect and ±100 for the full control effect; nearly all actives have a fitted effect of over 65% in size
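FEN1 at 10 nM, compound pretreatment for 15 min (room temperature), 50 nM final substrate to initiate; endpoint reads at 0 and 15 min; DMSO-only plates used as vehicle background.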
POLK inh: DNA polymerase kappa (human) inhibition; purified Pol kappa, fluorescent DNA synthesis assay, 10 min; Potency, µM (highest dose often 107 µM), without a hit: at the top dose activity, negative = inhibition, most hits filed as inhibitors; 400,000 compounds, 0.53% hits; AID 588579; note: % is set by controls: 0 for no effect and ±100 for the full control effect
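Kinetic fluorescence screen: compound preincubated 15 min RT with 10 nM enzyme; 50 nM substrate (final) initiates; reads at 0/10 min.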
Pol iota inh: DNA polymerase iota (human) inhibition; Q9UNA4; Pol iota fluorescent replication assay, 10 min; Potency, µM (highest dose often 115 µM), inactives show at the highest dose activity, negative = inhibition, hits mostly inhibitors; 390,000 compounds, 1% hits
Target sequence (Q9UNA4 whole entry, looked up): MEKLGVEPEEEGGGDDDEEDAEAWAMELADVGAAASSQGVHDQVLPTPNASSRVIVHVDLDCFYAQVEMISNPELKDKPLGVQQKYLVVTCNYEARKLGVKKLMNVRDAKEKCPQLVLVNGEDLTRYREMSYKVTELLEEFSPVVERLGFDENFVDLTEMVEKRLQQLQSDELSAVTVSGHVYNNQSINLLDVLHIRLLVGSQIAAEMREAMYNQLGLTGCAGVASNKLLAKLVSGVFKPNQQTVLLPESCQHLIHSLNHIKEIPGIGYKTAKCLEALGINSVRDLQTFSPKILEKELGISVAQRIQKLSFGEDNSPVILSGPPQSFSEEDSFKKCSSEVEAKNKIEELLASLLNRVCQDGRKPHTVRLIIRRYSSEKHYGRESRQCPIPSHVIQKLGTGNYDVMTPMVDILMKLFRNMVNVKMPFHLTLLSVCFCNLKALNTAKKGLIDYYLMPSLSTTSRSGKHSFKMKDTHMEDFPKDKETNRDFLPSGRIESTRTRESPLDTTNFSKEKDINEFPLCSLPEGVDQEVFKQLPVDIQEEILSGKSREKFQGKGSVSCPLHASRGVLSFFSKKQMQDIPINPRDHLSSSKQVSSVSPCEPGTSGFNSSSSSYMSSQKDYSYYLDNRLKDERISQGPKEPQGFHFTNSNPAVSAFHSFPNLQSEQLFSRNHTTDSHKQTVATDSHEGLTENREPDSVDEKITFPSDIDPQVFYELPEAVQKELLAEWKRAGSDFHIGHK
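Fluorescent replication assay read twice, at 0 min and 10 min after adding 50 nM (final) substrate. Enzyme (10 nM) and compounds were first incubated 15 min at room temperature; enzyme-free buffer wells were negative controls.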
POLH inh: blocks human DNA polymerase eta activity; AID 588591; Potency, µM (series often up to 114 µM), for inactives: top-dose activity change, negative = inhibition, hits mostly inhibitors; 390,000 compounds, 1.2% hits; Q9Y253; recombinant Pol eta, fluorescent DNA replication assay; note: % is set by controls: 0 for no effect and ±100 for the full control effect
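Fluorescent replication assay: 50 nM final substrate added after a 15 min room-temperature compound preincubation with 10 nM enzyme. Signal taken at 0 min and again at 10 min.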
An asterisk follows results filed as active; ? = inconclusive; nt = no result given; [ ] = remark or other dose. Calls come from the whole dose curve; as a rule, active = well fitted curve in the direction sought with a large enough effect; inconclusive = small, poorly fitted or top-dose-only effect, or another doubt; inactive = no such curve, though single readings can be large; an effect the other way counts as inactive or inconclusive. Potency is the fitted concentration of half-maximal effect.

SMILES	Pol beta inh	WRN inhibitor	FEN1 inh	POLK inh	Pol iota inh	POLH inh
CCN1CCN(C(=O)/C=C/c2ccc(C(C)C)cc2)CC1	nt	-13.4%	11.2%	-7.5%	-12.4%	-1.5%
CCOc1ccc(-c2cc3c(=O)n(CC(=O)NCc4ccc(C)cc4)ccn3n2)cc1	-2.3%	nt	-0.7%	0.7%[60.1 µM]	21.7%	nt
COc1cc(NC(=O)N2CCSc3ccccc32)cc(OC)c1OC	-5.1%	nt	-1.3%	-23.7%	-2.4%	0.2%
CCOc1ccc(-c2cc(CCCC(=O)NCCc3ccc(Cl)cc3)no2)cc1	?	nt	5.2%	-3.5%	-12.0%	-9.1%
COc1c(C)cc(NC(=O)c2ccc3c(c2)NC(=O)CO3)cc1C	0.8%	7.2%	-0.6%	-5.2%	-6.6%	1.5%
O=C(COC(=O)Cc1c(Cl)cccc1Cl)NCc1ccco1	nt	-7.6%[11.6 µM]	13.7%	?	44.7µM*	35.5µM*
CCc1ccccc1NC(=O)C1CCC(CNS(=O)(=O)c2ccc3c(c2)CC(C)N3C(C)=O)CC1 (centres undefined)	5.1%	nt	-0.5%	8.6%	4.8%	-10.6%
CN(C)c1ccc(NC(=O)CSc2nc3c(c(=O)[nH]2)CCCC3)cc1	?	-1.6%[11.6 µM]	-7.7%	?	?	79.4µM*
CCCOc1ccc(-c2c(C(=O)N/N=C(\C)c3cccnc3)nnn2-c2nonc2N)cc1	0.6%	-0.6%	1.2%	-30.8%	44.7µM*	4.1%
CCn1c(SCC(=O)Nc2ccc(-c3nc4ccc(C)cc4s3)cc2)nnc1-c1ccccc1	7.94µM*	nt	nt	nt	nt	nt
COc1ccc(/C=C2\SC(=S)N(CCCC(=O)Nc3cccc(C(=O)O)c3)C2=O)cc1OC	-19.7%	-4.1%	5.9%	-1.6%	-4.8%	?
CS(=O)(=O)N1N=C(c2ccccc2)CC1c1ccc2c(c1)OCO2 (centres undefined)	?	?	5.1%	-6.1%	-0.8%	31.6µM*
O=C(NCCC1=CCCCC1)c1cc(S(=O)(=O)N2CCCCC2)ccc1Cl	nt	2.4%	-2.4%	6.9%	-4.3%	-14.5%
CCCCCCN1C[C@H](n2cc(C3CC3)nn2)[C@@H](O)C[C@@H]1c1ccc(C)cc1	nt	-8.9%	nt	nt	nt	-29.5%
COC(=O)CCC(=O)OC1(C)C(=O)C2=CN(Cc3ccc4c(c3)OCO4)C(c3ccc(OC)cc3)=CC2=C(Br)C1=O (centres undefined)	nt	-2.5%	0.5%	-21.7%	?	-10.7%
CCCn1c(SCC(=O)Nc2c(CC)cccc2CC)nnc1C(C)C	4.2%	10.1%	6.6%	-6.5%	24.5%	-8.0%
CC(=O)COC(=O)C1CC(=O)N(c2ccc(C)c(C)c2)C1 (centres undefined)	-1.6%	3.2%	16.6%	0.7%[60.1 µM]	?	2.4%
CN(C)[C@H]1C(=O)C(C(=O)NCN2CCCC2)=C(O)[C@]2(O)C(=O)C3=C(O)c4c(O)cccc4[C@@](C)(O)[C@H]3C[C@@H]12	nt	nt	nt	4.74µM*	nt	nt
CCOC(=O)c1c(C)[nH]c(C)c1S(=O)(=O)N1CCCC(C(=O)N2CCN(c3ccc(Cl)cc3)CC2)C1 (centres undefined)	15.2%	nt	-6.4%	-6.0%[60.1 µM]	7.9%	-14.3%
COc1ccc2nc(C)cc(SCC(=O)NNC(=O)COc3cccc4ccccc34)c2c1	12.6µM*	-13.2%	-15.1%	-21.6%	?	?
Cc1cc(C)cc(NC(=O)CSc2nc3nc(C)cc(C)c3c(=O)[nH]2)c1	nt	-0.3%	-4.4%	0.2%	12.3%	-21.4%
C#CCNC(=O)C1=C[C@H](c2ccc(C#C)cc2)C[C@H](OCc2ccc(CO)cc2)O1	nt	-12.0%	0.0%	?	?	44.7µM*
CCc1ccc(NS(=O)(=O)c2ccc3[nH]c(=O)[nH]c3c2)cc1	-22.7%	4.1%	14.2%	3.7%	14.8%	-12.3%
CCCNC(=O)C1CCC(Cn2c(=O)c3sccc3n(CC(=O)N(CC)CC)c2=O)CC1 (centres undefined)	8.6%	nt	36.3%	21.4%	-1.6%	-18.6%
COc1ccc2c(CC(=O)N3CCN(S(=O)(=O)c4ccc(F)cc4)CC3)coc2c1	nt	-27.6%	-9.8%	?	?	31.6µM*
SMILES	Pol beta inh	WRN inhibitor	FEN1 inh	POLK inh	Pol iota inh	POLH inh
O=C(COC(=O)c1ccc(S(=O)(=O)Nc2ccccc2)cc1)NCc1ccco1	?	-22.9%	-1.7%	-20.7%	0.9%	7.3%
CCOC(=O)c1c(C)oc2nc(C)nc(NCCCN3CCN(c4cccc(C)c4)C(C)C3)c12 (centres undefined)	-23.6%	nt	5.9%	?	89.1µM*	-27.7%
O=C(c1cc2cc([N+](=O)[O-])ccc2oc1=O)n1cccn1	31.6µM*	-32.0%[57.1 µM]	10.5%	79.4µM*	?	31.6µM*
Cc1ccc(N(CC(=O)N2CC(=O)Nc3ccccc32)S(=O)(=O)c2ccc3c(c2)OCCO3)cc1	-1.1%	-3.8%[11.6 µM]	-4.1%	-10.9%	79.4µM*	-9.1%
CCOC(=O)C1CCN(C(=O)C2CCC(=O)N(CC3CCCCC3)C2)CC1 (centres undefined)	10.4%	-4.5%	0.9%	1.2%	40.0%	-10.3%
Cc1cc(C)cc(NC(=O)Cn2nnc(C(=O)NCCc3ccccc3)c2N)c1	?	-8.5%[11.6 µM]	-10.8%	-24.0%	?	-12.8%
C=CCn1c(COc2cccc(C)c2)nnc1SCC(=O)NC(=O)NCc1ccco1	20µM*	-8.0%[11.6 µM]	-14.8%	?	70.8µM*	?
CO/N=C(/C(=O)NC1C(=O)N2C(C(=O)O)=C(COC(N)=O)CSC12)c1ccco1 (centres undefined)	nt	nt	nt	35.5µM*	nt	nt
O=C(CCCNC(=O)c1ccc(Cl)cc1)NCc1ccc(F)cc1	?	3.7%	-0.2%	-5.6%	11.6%	-25.9%
O=C(O)Cc1csc(-c2ccc(Cl)cc2)n1	nt	nt	nt	-14.2%[19.4 µM]	nt	nt
Cn1nnnc1Sc1ncnc2scc(-c3ccccc3)c12	28.2µM*	-17.3%	3.2%	-12.3%	?	?
CCc1ccc(OCC(=O)NCC(c2ccc(Cl)cc2)N2CCOCC2)cc1 (centres undefined)	6.9%	nt	3.9%	-22.3%	55.2%	-22.6%
O=C(NNC(=O)c1cc2cc3ccccc3nc2s1)c1ccc(F)cc1	0.316µM*	-23.5%[57.1 µM]	-9.5%	-37.2%	?	?
O=C(Nc1ccc(S(=O)(=O)N2CCOCC2)cc1)C1CC(=O)N(c2ccc(F)cc2)C1 (centres undefined)	5.9%	-3.4%	-4.0%	-1.4%	26.4%	-15.7%
C/C(=N/Nc1ccc(C(=O)O)cc1)c1ccc(O)c(O)c1O	22.4µM*	?	?	-26.6%	-12.9%	?
Cc1ccccc1-c1cc2nc(-c3ccc([N+](=O)[O-])cc3)cc(=O)n2[nH]1	-20.1%	2.6%	-19.7%	-7.0%	13.4%	-5.4%
O=C(O)c1cc2nccc(-c3ccco3)n2n1	0.3%	-5.0%[11.6 µM]	-24.6%	?	?	17.8µM*
COc1cccc(/C=N/Nc2nnc(C)n2N)c1O	0.1%	1.3%	-4.3%	-1.4%	3.98µM*	-19.6%
CC(C)CCN1C(=O)c2ccc(C(=O)Nc3cc(C(=O)O)cc(C(=O)O)c3)cc2C1=O	-1.9%	-7.0%	5.0%	4.1%	129.2%	-20.2%
